Not all results are given here.
aSyn UTR act: Activators via SNCA 5'UTR binding, MLPCN | alpha-synuclein 5'UTR reporter, activators screen | activity score, % (tested at 7.5 µM), hits read low | actives 7.1% (n = 300,000); in the data active means activity score below about -60%
* marks the source's active call; other numbers are inactive results.

What do the screens show for `Cc1scc(C(=O)N/N=C/c2ccsc2)c1C`?
aSyn UTR act: -162*

Results for COc1cccc(C2(O)CC(C(F)(F)F)=NN2C(=O)c2ccccn2)c1 (stereo unspecified) ?
aSyn UTR act: -113*

How did CN(C)c1ccc(C(=O)c2ccccc2)cc1 do in these assays?
aSyn UTR act: -119*

Results for Cc1cc(C)c([N+](=O)[O-])cc1-c1ccc(/C=N/c2c(-c3ccco3)nc3ccccn23)o1 ?
aSyn UTR act: -92*

What do the screens show for `CCn1c(CCc2ccccc2)nc2ccccc21`?
aSyn UTR act: -76*

What do the screens show for `OCCN1CCN(CC(O)COc2ccc(C34CC5CC(CC(C5)C3)C4)cc2)CC1` (stereo unspecified)?
aSyn UTR act: 85

What do the screens show for `CCOC(=O)c1sc(N2C(=O)C(O)=C(C(=O)c3ccco3)C2c2cccc(Cl)c2)nc1C` (stereo unspecified)?
aSyn UTR act: -81*

How did Cc1ccc(C=Nc2ccccc2C(N)=O)cc1 do in these assays?
aSyn UTR act: -109*

How did Cc1ccc(OCC(=O)Nc2ccc(F)cc2)cc1C do in these assays?
aSyn UTR act: -74*

Results for COc1cc(C=C(c2nc3ccccc3s2)c2nc3ccccc3s2)cc(OC)c1O ?
aSyn UTR act: -98*

How did CCCCCCCn1c2c(c(=N)c3c1CCC3)CCCC2 do in these assays?
aSyn UTR act: 83

How did O=C(NCCc1ccccc1)C(=O)NCC1CCCO1 (stereo unspecified) do in these assays?
aSyn UTR act: -64*

How did CCc1sc(C(=O)Nc2nc(C)cs2)cc1C do in these assays?
aSyn UTR act: -82*

Results for Cc1ccc(NC(=O)CNCc2ccccc2)c(Br)c1 ?
aSyn UTR act: -68*

What do the screens show for `Cc1cc(C(=O)COc2cccnc2[N+](=O)[O-])c(C)n1-c1ccccc1`?
aSyn UTR act: 100

How did O=C(N/N=C/c1cccnc1)c1cc(Br)ccc1O do in these assays?
aSyn UTR act: -125*

How did CC(C)(C)c1csc(NC(=O)c2ccc3nccnc3c2)n1 do in these assays?
aSyn UTR act: -178*

Results for Clc1ccc(-n2nnc(-c3ncc[nH]3)n2)cc1Cl ?
aSyn UTR act: -171*

How did O=C(COC(=O)c1ccccc1NC(=O)c1ccco1)NCCC1=CCCCC1 do in these assays?
aSyn UTR act: -92*

Results for Clc1ccc(-n2ncc3c(NCC4CCCO4)ncnc32)cc1 (stereo unspecified) ?
aSyn UTR act: -89*

What do the screens show for `Cc1ccccc1-c1nc2cc(N)ccc2o1`?
aSyn UTR act: -123*

How did Nc1nc(Nc2ccccc2)nc2ccccc12 do in these assays?
aSyn UTR act: -82*

Results for C=CCOc1ccc(/C=C/C(C)=N\O)cc1 ?
aSyn UTR act: -110*

How did O=C(NC(=O)c1ccccc1O)c1ccc(C(F)(F)F)cc1 do in these assays?
aSyn UTR act: -69*

How did CCOC(=O)C1=C(COC(=O)/C=C/c2ccccc2Cl)NC(=O)NC1C (stereo unspecified) do in these assays?
aSyn UTR act: -70*

What do the screens show for `N#CC1=C(SCC(=O)Nc2ccccc2)NC(=O)CC1c1ccco1` (stereo unspecified)?
aSyn UTR act: -141*

What do the screens show for `CNC(=O)/C(C#N)=C/c1ccc(OCCOc2ccccc2)cc1`?
aSyn UTR act: -66*

Results for Cc1ccc(NC(=O)c2c(Cl)nc3ccccn23)cc1 ?
aSyn UTR act: -153*

Results for CCn1nnnc1SCC(=O)Nc1nc2ccccc2s1 ?
aSyn UTR act: -86*

How did O=C(NC1CCCCC1)c1cc(-c2cccc(Cl)c2)on1 do in these assays?
aSyn UTR act: -235*

What do the screens show for `CCOc1ccc2cc(C(=O)c3ccccc3)c(=O)oc2c1`?
aSyn UTR act: -161*

How did c1ccc2c(C3=NNC(=NC4CCCCC4)SC3)c[nH]c2c1 do in these assays?
aSyn UTR act: -140*

What do the screens show for `COc1ccc(-n2nnnc2SCc2nc3ccccc3s2)cc1`?
aSyn UTR act: -161*

What do the screens show for `FCCCOc1ccc(/C=N/OCc2c(Cl)cccc2Cl)cc1`?
aSyn UTR act: -94*

Results for CCCc1cc(=O)n2[nH]cc(-c3ccc(Cl)cc3)c2n1 ?
aSyn UTR act: 71

How did O=C(Nc1cc2c(cc1Br)OCCCO2)c1ccccc1 do in these assays?
aSyn UTR act: -104*

What do the screens show for `O=C(Nc1ccc([N+](=O)[O-])cc1)Nc1ccc2c(c1)OCCO2`?
aSyn UTR act: -92*

Results for COc1ccc(C)cc1N(C(=O)COc1ccccc1)c1nc2ccccc2s1 ?
aSyn UTR act: -92*

What do the screens show for `CC1Sc2n(c3ccccc3[n+]2C)N=C1c1ccccc1` (stereo unspecified)?
aSyn UTR act: -63*

Results for COc1cc(CO)ccc1OCC(=O)Nc1ccc(Br)cc1 ?
aSyn UTR act: -86*

How did Nc1[nH]n(-c2ccccc2)c(=O)c1N=Nc1ccccc1[N+](=O)[O-] do in these assays?
aSyn UTR act: -133*

Results for CC(/C=C/c1ccc(N(C)C)cc1)=N\N=C(/N)SC1CC(=O)N(c2ccc(C(=O)O)cc2)C1=O (stereo unspecified) ?
aSyn UTR act: -68*

What do the screens show for `CC(Cc1ccccc1)C(=O)Nc1ccc(Br)cc1` (stereo unspecified)?
aSyn UTR act: -81*

Results for CCCOc1ccc(-c2nc(N3CCN(C)CC3)c3ccccc3n2)cc1 ?
aSyn UTR act: -135*

How did Cc1ccc(OCCn2c(=O)n(C)c3ccccc32)cc1 do in these assays?
aSyn UTR act: -123*

What do the screens show for `O=C(Nc1nccs1)c1cn2ccccc2n1`?
aSyn UTR act: 65

What do the screens show for `COC(=O)Cn1c(C)nc2c(sc3nc(C)cc(C)c32)c1=O`?
aSyn UTR act: -76*

Results for O=C(CCCN1C(=O)S/C(=C\C=C\c2ccccc2)C1=O)Nc1ccc(O)cc1 ?
aSyn UTR act: -126*

What do the screens show for `Cc1cccc2sc(NNC(=O)c3cc(=O)c4ccccc4o3)nc12`?
aSyn UTR act: -62*

How did Brc1ccccc1-c1nnc(-c2cccnc2)o1 do in these assays?
aSyn UTR act: -106*

Results for O=C(Nc1ccccc1C(=O)Nc1nnc(C(F)(F)F)s1)c1ccccc1 ?
aSyn UTR act: 59

What do the screens show for `Cc1ccc(NC(=O)c2cc3ccccc3oc2=N)cc1`?
aSyn UTR act: 82

What do the screens show for `Brc1ccc2oc3c(N4CCOCC4)ncnc3c2c1`?
aSyn UTR act: -158*

Results for O=c1cc(-c2ccccc2)oc2cc(O)cc(O)c12 ?
aSyn UTR act: -171*

Results for c1ccc(-c2csc(Nc3ncccn3)n2)cc1 ?
aSyn UTR act: -66*

How did COc1ccc(OCc2cc(C(=O)O)c(C)o2)cc1 do in these assays?
aSyn UTR act: -93*

What do the screens show for `CCOc1cc(CNc2ccc(N3CCCC3)cc2)cc(Cl)c1OC`?
aSyn UTR act: -67*

What do the screens show for `Cc1cc(OCc2cc(C(=O)N(C)Cc3ccccn3)no2)cc(C)c1Cl`?
aSyn UTR act: -77*

Results for COC(=O)c1sc(NC(=O)c2cc3c(s2)CCCC3)nc1C ?
aSyn UTR act: -204*

What do the screens show for `Cc1ccc(NC(=O)c2ccc(CN3CCc4ccccc4C3)cc2)cc1`?
aSyn UTR act: -101*

Results for CCN(CCn1cccn1)C(=O)c1cc(COc2ccccc2SC)on1 ?
aSyn UTR act: -90*

What do the screens show for `COc1ccc(-c2nnc(SCc3nc4ccccc4s3)n2C(C)C)cc1`?
aSyn UTR act: -107*

What do the screens show for `O=C(CSCC(=O)N1CCOCC1)Nc1nc(-c2ccc3c(c2)OCO3)cs1`?
aSyn UTR act: -131*

Results for O=[N+]([O-])c1ccc(N/N=C/c2sc(N3CCOCC3)nc2-c2ccccc2)c(S(=O)(=O)Nc2ccc(Cl)cc2)c1 ?
aSyn UTR act: 76

Results for CC1CCCN(c2ccc([N+](=O)[O-])cc2C(=O)c2ccccc2)C1 (stereo unspecified) ?
aSyn UTR act: 84

Screening data as filed in PubChem BioAssay.
